Bioassay records from PubChem BioAssay.
HP1b chromo inh = HTS for Inhibitors of HP1-beta Chromodomain Interactions with Methylated Histone Tails. AlphaScreen HP1-beta / biotin-H3K9me3 peptide binding. Potency, µM (doses to about 114 µM), usual class: inhibitors. 0.56% of 390,000 active; also: nearly all actives have a fitted effect of over 70% in size
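AlphaScreen: HP1-beta (50 nM) preformed 30 min with biotin-H3(1-18)K9me3 peptide (50 nM) in PBS pH 7.4, 0.01% Tween-20. Compound added for 30 min at RT, then streptavidin donor/nickel chelate acceptor beads (10 ug/mL) for 30 min.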
PLK1 PBD block = qHTS for Inhibitors of PLK1-PDB (polo-like kinase 1 - polo-box domain): Primary Screen | Serine/threonine-protein kinase PLK1 (Homo sapiens), P53350 | Plk1 PBD binding of FITC phosphopeptide, fluorescence polarization | Potency, µM, usual class: inhibitors | 2.8% of 360,000 active | AID 720504, 2013; also: series mostly up to about 57 µM; nearly all actives have a fitted effect of over 65% in size
PI5P4K alpha inh = qHTS for Inhibitors of phosphatidylinositol 5-phosphate 4-kinase (PI5P4K); PI5P4Kalpha enzyme, ADP-Glo luminescence, 60 min; stronger effect = lower value; max response, %; 1.2% of 330,000 active; AID 652105, 2013; active = max response of -50% or lower; inconclusive = between -30% and -50%; inactive = -30% or higher; also: value at the top dose of about 77 µM
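qHTS, 1536-well: enzyme/substrate mix, compound by pin tool, 5 microM ATP final; RT 60 min; ADP-Glo reagents 1 (45 min) then 2 (30 min); luminescence.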
JMJD2A Tudor = qHTS Assay for Inhibitors of JMJD2A-Tudor Domain; AlphaScreen JMJD2A-Tudor / H3K4me3 peptide binding; Potency, µM (doses to about 114 µM), usual class: inhibitors; 4.4% of 390,000 active; AID 504339, 2011; also: nearly all actives have a fitted effect of over 50% in size
BAZ2B inh = qHTS Assay for Inhibitors of BAZ2B. AlphaScreen BAZ2B-H3K14Ac peptide displacement. Potency, µM (titrated, usually from 114 µM), hits mostly inhibitors. Bromodomain adjacent to zinc finger domain protein 2B (Homo sapiens), Q9UIF8. 4.4% of 360,000 active. AID 504333, 2011; also: nearly all actives have a fitted effect of over 60% in size
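Compounds, titrated to a top concentration of 110 uM, were incubated 30 min at room temperature with preformed BAZ2B/acetyl-K14 H3 peptide complex (50 nM each). Proximity signal was measured by AlphaScreen after 20 min with beads.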
G9a inh = qHTS Assay for Inhibitors of Histone Lysine Methyltransferase G9a. Potency, µM (highest dose often 102 µM), hits mostly inhibitors. Histone-lysine N-methyltransferase EHMT2 (Homo sapiens), Q96KQ7. 8.8% of 350,000 active. G9a H3K9 monomethylation, AlphaScreen, 2 h; also: nearly all actives have a fitted effect of over 75% in size
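Readings reflect AlphaScreen signal from monomethyl-H3K9 antibody detection. HMT at 20 nM; substrate b-H3K9 500 nM; cofactor SAM 20 uM; 2 h RT reaction; compounds tested as titrations in qHTS with 15 min preincubation.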
Hits are given with their value; n = inactive; u = inconclusive; x = no result shown; [ ] = dose if it differs, or a comment. Sampled rows, rich in hits. Any-hit rate of the full collection: about 12%. Unless noted, calls follow the shape of the dose curve; as a rule, active = well fitted curve in the direction sought with a large enough effect; inconclusive = small, poorly fitted or top-dose-only effect, or another doubt; inactive = no such curve, though single readings can be large; an effect the other way counts as inactive or inconclusive.

SMILES	HP1b chromo inh	PLK1 PBD block	PI5P4K alpha inh	JMJD2A Tudor	BAZ2B inh	G9a inh
CCC(C)n1c(SCc2ccc(F)cc2Cl)nc2ccsc2c1=O (configuration not stated)	n	x	x	n	n	n
C#CCN1C(=O)S/C(=C/c2cc(C)n(CC)c2C)C1=O	n	n	n	n	n	n
CN(Cc1ccccc1)C(=O)c1ccc(CSc2nc3cccnc3n2Cc2ccccc2F)cc1	u	x	x	5µM	25µM	4.5µM
Cc1ccc(/C=C(\NC(=O)c2ccccc2)C(=O)NCC2CCCO2)o1 (configuration not stated)	n	n	n	n	n	56.2µM
CCc1cccc(C)c1NC(=O)Cn1c(=O)cc(C(F)(F)F)c2c(C)nn(C)c21	n	x	x	n	n	n
Cc1cccc(C(=O)Nc2cccnc2Cl)c1	n	8.4µM	n	u	n	x
CN(C)CCCNCCCNC(=O)c1ccncc1	n	n	n	n	n	u
COc1ccc(-n2nc(C(=O)NCCc3ccc(Cl)cc3)c3c4ccccc4n(C)c3c2=O)cc1	n	x	x	n	x	n
O=C(Nc1ccc(NC(=S)NC(=O)c2cccs2)cc1)c1ccco1	n	n	n	n	n	50.1µM
NC(=O)c1ccccc1NC(=S)NC(=O)CCc1ccccc1	u	15µM	u	79.4µM	n	4.47µM
Cc1ccc(S(=O)(=O)NCCC(=O)Nc2cc(S(=O)(=O)N(C)C)ccc2C)cc1C	n	n	n	n	n	n
CN1C2CCC1/C(=C\c1ccc(F)cc1)C(=O)/C2=C/c1ccc(F)cc1	n	n	n	n	n	n
Cc1ccc(C(=O)Oc2oc(-c3ccco3)nc2C=Nc2ccccc2)cc1	x	x	x	x	n	28µM
CCCC(=O)Nc1nnc(SCC(=O)N2C(C)CCCC2C)s1 (configuration not stated)	n	n	n	n	n	n
O=C(O)CC1S/C(=N/N=C/c2ccc(-c3ccccc3[N+](=O)[O-])o2)NC1=O (configuration not stated)	n	n	x	u	50.1µM	n[2.33 µM]
COc1cc(SC#N)ccc1N=Cc1c(C)[nH]n(-c2cccc3ccccc23)c1=O	n	u	n	n	n	u
Cc1[nH]n(C(N)=S)c(=O)c1N=Nc1ccccc1C(F)(F)F	n	24µM	n	u	n	u
CCOC(=O)c1c(C)oc2c1c1c(c3ccccc32)OCN(Cc2ccccn2)C1	n	u	n	u	45µM	n[0.501 µM]
CCOC(=O)C1CCN(S(=O)(=O)c2ccc3c(c2)CC(=O)N3C)CC1	n	n	n	u	n	45µM
N/C(=N\O)c1cn(Cc2ccccc2Cl)c2ccccc12	n	n	n	n	n	n
COc1ccc(CNc2nc(-c3cccc(C#N)c3)nc3ccccc23)c(OC)c1	x	x	x	x	x	n[0.501 µM]
O=C(O)c1cccc(COc2ccc3c(c2)CCC3)c1	n	n	n	n	n	50µM
COCCCNC(CC(=O)Nc1ccc(OC)cc1OC)C(=O)O (configuration not stated)	n	n	x	10µM	n	u
COc1ccc(-c2nnc3n2N=C(c2ccc(OC)c(OC)c2)CS3)c(OC)c1	x	x	x	n	x	x
O=C(/C=C/c1ccccc1)n1cnnc1SC/C=C/c1ccccc1	n	u	n	n	n	20µM
SMILES	HP1b chromo inh	PLK1 PBD block	PI5P4K alpha inh	JMJD2A Tudor	BAZ2B inh	G9a inh
Cc1cc(C)c(NC(=O)CN2c3ccccc3S(=O)(=O)c3ccccc32)c(C)c1	n	x	x	n	n	n
Fc1cccc(Cc2c(-c3cccc(Cl)c3)nc3c(Cl)cc(C(F)(F)F)cn23)c1	x	n	n	x	x	x
COc1ccc(CCC(=O)N2CCN(S(=O)(=O)c3ccc(OC(F)(F)F)cc3)CC2)cc1	n	n	n	n	n	n[2.33 µM]
O=C(/C(=C/c1ccccc1)n1cncn1)c1ccc(Cl)cc1Cl	n	19µM	n	n	n	n
O=C(NCCO)C(=O)Nc1cc2c3c(c1)CC(=O)N3CCC2	n	n	n	n	n	n
N#Cc1c(-c2ccccc2)cc(-c2ccccc2)nc1SCC(=O)Nc1ccc(Cl)cc1	n	x	x	n	n	u
COc1ccc(/C=C2\N=C(c3ccccc3)N(c3ccc(C(=O)O)cc3)C2=O)cc1OC	n	n	n	n	n	n
C=CCOc1ccccc1CN1CCC(CO)(CCOc2ccccc2)CC1	n	n	n	n	n	n
CCOC(=O)c1cnc2ccc(Cl)cc2c1Nc1ccc(S(=O)(=O)Nc2ncccn2)cc1	n	n	n	n	n	n
S=c1[nH]c(-c2ccccc2)cs1	u	21µM	-70	22µM	40µM	1.4µM
CCN1C(=O)N[C@@H](c2cccc(F)c2)C(C(=O)OC)=C1C	n	n	n	n	x	x
CN1C(=O)C2(c3ccccc31)C1CCCC=C1C(C#N)=C(N)C2(C#N)C#N (configuration not stated)	n	n	n	n[11.4 µM]	n	n[2.33 µM]
CC(=O)Nc1cc2c(s1)c1cnn(Cc3ccccc3F)c(=O)c1n2C	x	x	x	x	n	n[12.7 µM]
C[C@@]12C=Cc3occc3[C@H]1CC[C@]13CC(=O)[C@@H](CC[C@H]12)C3	n	x	x	n	x	x
Cc1ccc2nc(CCl)[n+]([O-])c(-c3ccccc3)c2c1	n	3.36µM	u	17.8µM	n	u
C/C(=N/NC(=O)c1ccccn1)c1ccc(O)cc1	n	n	n	u	50.1µM	x
OCc1ccccc1O[C@H]1OC(CO)C(O)C(O)C1O (some centres not stated)	x	x	x	x	x	n[2.33 µM]
CCOc1ccccc1Nc1nnc(SCC(=O)Nc2nc(-c3ccc(OC)cc3)cs2)s1	n	n	n	u	n	8.9µM
CCOc1ccc(C(=O)NCC(=O)OCc2cc(C(C)=O)ccc2OC)cc1	n	u	n	n	n	44.7µM
CC(C)(C)OC(=O)N[C@@H](CC(=O)OCc1ccccc1)C(=O)O	n	27µM	u	50µM	n	n
CCOC(=O)C1CCCN(c2c(NCCCN(C)c3ccccc3)c(=O)c2=O)C1 (configuration not stated)	n	n	n	n	n	56µM
Cc1ccc(C(=O)Nc2nnc(-c3ccco3)o2)cc1	n	n	n	u	50µM	n
COc1ccc2cc(CNc3ccc(OC)c(OC)c3)c(=O)n(CC(=O)Nc3ccc(C)cc3)c2c1	n	x	x	n	n	2.82µM
COc1ccc(Nc2cnn(-c3nc4ccccc4s3)c(=O)c2Cl)cc1	n	12µM	n	n	n	n
